Bioassay records from PubChem BioAssay.
Compounds with a hit are over-represented: about 2.8% of the library has one in this group of screens.
SENP8 block-1 = inhibitors of human SENP8 protease; inhibition, % at 10 µM; purified SENP8, Z-RLRGG-aminoluciferin cleavage, luminescence; Q96LD8; hit rate 1.2% among 330,000; in the data active means inhibition above about 50%
Target sequence (Q96LD8 whole entry, looked up): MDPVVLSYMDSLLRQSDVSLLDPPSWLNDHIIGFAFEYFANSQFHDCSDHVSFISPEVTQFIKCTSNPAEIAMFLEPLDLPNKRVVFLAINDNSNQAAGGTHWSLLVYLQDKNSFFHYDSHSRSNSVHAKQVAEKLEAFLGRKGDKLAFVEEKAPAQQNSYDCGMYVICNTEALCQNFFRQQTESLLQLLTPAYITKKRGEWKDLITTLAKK
Platelet DG rel = modulates dense granule release in human platelets; human platelet-rich plasma, SFLLRN dense granule ATP release, luminescence; inhibition, %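 (compounds screened at 7.5 µM in platelet-rich plasma)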; AID 1663; hit rate 0.22% among 300,000;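 active means mean replicate score, as percent of positive control, at or above 50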
SENP6 inh = inhibitors of human SENP6 protease; hit rate 1.8% among 330,000; Q9GZR1; inhibition, % at 10 µM; Recombinant SENP6 catalytic domain, aminoluciferin luminescence; AID 2599;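 active means inhibition above about 50% at the single tested dose, limit read from the data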;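 further: plate controls were DMSO wells with enzyme for no effect and DMSO wells lacking enzyme for full effect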
HSP90 refold inh = blocks HSP90-mediated luciferase refolding in reticulocyte lysate. inhibition, % at 5.6 µM. Rabbit reticulocyte lysate, luciferase refolding luminescence, 3 h. AID 1789. hit rate 0.91% among 290,000;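 active means inhibition above the screen-wide mean plus 3 SD, computed separately per campaign, cut at about 16% in these data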;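 further: 0% = DMSO wells and 100% = 60 µM geldanamycin wells; inhibitors lower the luminescence because luciferase stays unfolded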
SENP7 block = inhibitors of human SENP7 protease; hit rate 1.5% among 330,000; inhibition, % at 5 µM; Q9BQF6; recombinant SENP7, Z-RLRGG-aminoluciferin luminescence, 40 min;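 active means inhibition above about 50% at the single test dose, limit read from the data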;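 further: plate controls were DMSO with enzyme for no effect and no enzyme buffer wells for full effect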
Target sequence (Q9BQF6 706-1050 limits assumed): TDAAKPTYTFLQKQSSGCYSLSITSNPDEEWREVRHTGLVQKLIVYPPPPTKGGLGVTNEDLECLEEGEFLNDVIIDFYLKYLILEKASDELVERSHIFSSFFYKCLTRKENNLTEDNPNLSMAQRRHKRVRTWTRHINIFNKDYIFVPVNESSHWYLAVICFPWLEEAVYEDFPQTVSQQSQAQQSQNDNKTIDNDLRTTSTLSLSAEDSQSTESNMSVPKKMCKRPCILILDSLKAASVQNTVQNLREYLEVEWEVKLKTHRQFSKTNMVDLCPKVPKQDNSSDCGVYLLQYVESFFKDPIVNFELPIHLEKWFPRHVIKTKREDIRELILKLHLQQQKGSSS
SENP8 block-2 = blocks human SENP8 cleavage of Nedd8 substrate; inhibition, % at 20 µM; AID 602440; hit rate 0.64% among 360,000; Q96LD8; recombinant SENP8, Nedd8 substrate fluorescence; in the data active means inhibition mostly above about 40%, no sharp cut-off; inactive means mostly below about 27%
The depositor's hits bear a star; i = inactive; ? = inconclusive; / = no result given.

SMILES	SENP8 block-1	Platelet DG rel	SENP6 inh	HSP90 refold inh	SENP7 block	SENP8 block-2
O=C(CSc1nnc(NC(=O)c2ccc3c(c2)OCO3)s1)NCc1ccco1	0	/	3	7	65*	-84
CCCN1C(=O)/C(=C/c2ccco2)SC1=Nc1ccc(OC)cc1	0	0	-21	-2	3	48*
O=c1c2cc(Cl)ccc2nc(-c2ccc(Cl)c(Cl)c2)n1O	15	6	59*	8	9	-19
Cc1ccc(S(=O)(=O)N2CCOCC2)cc1NC(=O)COC(=O)CNC(=O)c1ccc(Cl)cc1Cl	-3	-4	3	-4	-2	4
COc1cc(C)cc(C(=O)O)c1C1=C(O)c2cccc(O)c2C(=O)C1=O	4	/	-3	/	5	55*
Cc1cccc(NC2=C(NC(=O)c3ccccc3)C(=O)c3ccccc3C2=O)c1	18	6	43	6	17	76*
NS(=O)(=O)c1ccc(N/N=C/c2ccc(O)cc2O)c([N+](=O)[O-])c1	3	-12	3	-1	3	54*
O=[N+]([O-])c1ccc2[nH]c(O)c(N=NC(=S)Nc3cccnc3)c2c1	-4	-8	-20	3	-7	42*
CC1(O)c2ccccc2C(=O)N1CCc1ccccc1F (stereo unspecified)	-4	-1	4	-1	10	53*
O=C1/C(=C\c2ccc([N+](=O)[O-])cc2)CCc2ccccc21	91*	?	82*	2	87*	33
COC(=O)N(C)C[C@@H]1OCc2cnnn2CCCC(=O)N([C@H](C)CO)C[C@H]1C	/	/	/	/	/	20
CC[n+]1c(/C=C/c2ccc(OC)c(OC)c2)ccc2ccccc21	-6	2	2	-5	4	-344
Cc1ccc(-c2nnc(SCC(=O)N/N=C/c3c(C)nn(-c4ccccc4)c3C)n2-c2ccccc2)cc1	1	5	3	-1	6	13
CCOC(=O)c1c(N2CCCCC2)c2ccccc2[nH]c1=O	2	70*	-10	3	-8	29
CCN1/C(=C/c2ccc3cc(C)cc(C)c3[n+]2CC)Sc2cc(C)ccc21	/	/	/	1	/	23*
CN(C)c1ccc(C=C2SC(=S)N(Cc3ccco3)C2=O)cc1	/	/	/	/	/	48*
Cc1nc(NC(=O)c2ccco2)sc1C(=O)Nc1ccc(Br)cc1	18	2	28	0	5	-137
Cc1noc(C)c1CSCC(=O)Nc1cccc(C(F)(F)F)c1	5	/	13	/	-4	9
CCOc1ccc(S(=O)(=O)Nc2ccc(C(=O)N/N=C/c3c(C)nn(-c4ccccc4)c3N3CCCC3)cc2)cc1	-8	35	-3	8	-8	-116
O=C(NCc1cccs1)c1ccc2nc([C@@H]3O[C@H](CO)[C@H](O)[C@H](O)[C@H]3O)[nH]c2c1	/	/	/	/	/	8
Cc1ccccc1/C=N/NC(=O)c1sccc1C	95*	14	96*	3	99*	3
CCCc1ccc(C(=O)NC(=O)c2ccccc2O)cc1	62*	-4	73*	0	21	6
CCCCCCN1C=C/C(=C\C=C(C#N)C#N)c2ccccc21	15	25	26	-2	17	29
Cc1csc(=O)n1CC(=O)OCC(=O)Nc1ccc(F)c(F)c1	7	-3	-9	/	-3	28
COc1cccc(NC(=O)CCC2CCN(C(=O)c3ccc(C(C)=O)s3)CC2)c1	7	-7	9	2	-3	21
SMILES	SENP8 block-1	Platelet DG rel	SENP6 inh	HSP90 refold inh	SENP7 block	SENP8 block-2
CCc1ccc(OCc2ccc(C(=O)NCc3ccccn3)o2)cc1	3	10	-28	17*	4	17
Cc1ccc(CNc2ccc(O)cc2)cc1	44	5	48	1	5	72*
C=CCNC(=O)/C(C#N)=C/c1c(N2CCN(c3ccc(OC)cc3)CC2)nc2c(C)cccn2c1=O	7	4	21	3	4	-270
O=C(COc1ccc2c(c1)OCO2)Nc1ccc(Cl)cn1	-2	-2	17	5	13	-2
C=CCN1C(=O)/C(=C/c2ccsc2)SC1=S	-15	3	-9	2	-8	46*
CCN1CCN(c2cc(C)c3cc(NC(=S)N4CCCC(C)C4)ccc3n2)CC1 (stereo unspecified)	-4	5	-33	31*	-6	-407
CC(=O)OCCNc1cc(N2CCN(C)CC2)c2noc3c2c1C(=O)c1ccccc1-3	/	/	/	0	/	47*
c1ccc(-c2ccccn2)nc1	2	-5	7	6	-2	2
CCN=c1scc(-c2ccccc2)n1/N=C/c1ccccn1	46	5	63*	12	52*	-20
C=C[C@]1(C)C=C2C(=O)C[C@H]3C(C)(C)CCC[C@]3(C(=O)O)[C@@]2(O)CC1	/	/	/	/	/	14
Cc1ccc(S(=O)(=O)C(C#N)c2nc3ccccc3nc2N2CCCC2)cc1 (stereo unspecified)	77*	-3	73*	7	42	i
O=C(OCC1CCC=CO1)C1CCC=CO1 (stereo unspecified)	/	/	/	/	/	1
O=c1c(C=NCCN2CCNCC2)c(-c2ccccc2)[nH]n1-c1ccc([N+](=O)[O-])cc1	90*	15	93*	-2	84*	/
O=[N+]([O-])c1c(Nc2ccc(O)cc2)cc(Cl)c2nonc12	5	56*	-6	3	1	37
O=C(Nc1nsc(-c2ccccc2)n1)c1cccs1	37	4	64*	8	62*	-62
O=C(O)C(=Cc1ccc([N+](=O)[O-])cc1)c1cccc(Cl)c1	/	/	/	/	/	28
OC(c1ccc(F)cc1)c1nc(-c2cncnc2)cs1 (stereo unspecified)	/	/	/	/	/	7
C=CCn1c(C(CCCC)CC(O)COCC(C)C)n[nH]c1=S (stereo unspecified)	0	-6	-9	2	-3	11
COc1cc(C(=O)Nc2cc(S(C)(=O)=O)ccc2Cl)ccc1OCC(=O)N1CCOCC1	5	/	-7	/	1	-10
O=C(Nc1c(-c2ccc3c(c2)OCO3)[nH][nH]c1=O)c1cnccn1	/	/	/	/	/	27
Cc1cc(SCC(=O)NC(=O)c2cccn2C)nc2ccccc12	-6	1	-26	10	-4	-18
CC(=O)[C@H]1[C@@H]2C(=O)N(c3cccc(Cl)c3)C(=O)[C@@H]2[C@H]2c3ccccc3C=CN21	27	/	53*	4	34	-198
COc1ccccc1/C=C1/C(=O)N(c2ccc([N+](=O)[O-])cc2)N=C1C	26	2	27	3	21	23
O=C(CCl)Nc1cccc(-c2cnc3ccccc3n2)c1	-15	-3	-5	2	3	-48
CS(=O)(=O)N(CC(=O)N/N=C/c1cccc2c1OCCO2)c1ccccc1Br	3	15	16	-1	10	-89
